Assay results taken from PubChem BioAssay (NCI).
The panel holds about 83,000 compounds, 20% with a hit somewhere; the sample as a whole holds those more often.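 Interpretation: 100, growth as untreated; towards 0, rising growth inhibition; 0, no net growth; 0 to -100, cell death. Compounds scoring below 10 were considered active.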 Activity calls are given as the source filed them.

Tests used:
Experiment in all cases: NCI-60 one-dose screen, 48 h (100 = growth as untreated, 0 = no growth, -100 = all killed)
DU-145 prostate = settings: 10 µM unless noted
MALME-3M melanoma = settings: 10 µM unless noted
MDA-MB-231 breast = settings: 10 µM unless noted
RXF 393 renal = settings: 10 µM unless noted
SF-268 CNS = settings: 10 µM unless noted
SF-295 CNS = settings: 10 µM unless noted
SF-539 CNS = settings: 10 µM unless noted
UACC-257 melanoma = settings: 10 µM
M14 melanoma = settings: 10 µM unless noted
HCT-15 colon = settings: 10 µM unless noted
HT29 colon = settings: 10 µM unless noted
SNB-75 CNS = settings: 10 µM unless noted
SNB-19 CNS = settings: 10 µM unless noted
U251 CNS = settings: 10 µM unless noted
PC-3 prostate = settings: 10 µM unless noted
SK-MEL-5 melanoma = settings: 10 µM unless noted
UACC-62 melanoma = settings: 10 µM unless noted
LOX IMVI melanoma = settings: 10 µM unless noted
SK-MEL-28 melanoma = settings: 10 µM unless noted
K-562 leukemia = settings: 10 µM unless noted

Measured: growth

C/C(Cc1ccc(Cl)cc1)=C(/c1ccccc1)c1ccc(OCCN)cc1
inactive: DU-145 prostate 106% | MALME-3M melanoma 88.5% | MDA-MB-231 breast 98.7% | RXF 393 renal 102% | SF-268 CNS 94.2% | SF-295 CNS 99.7% | SF-539 CNS 99.7% | UACC-257 melanoma 106% | M14 melanoma 95.7% | HCT-15 colon 101% | HT29 colon 102% | SNB-75 CNS 98.2% | SNB-19 CNS 92.9% | U251 CNS 100% | PC-3 prostate 99% | SK-MEL-5 melanoma 99.1% | UACC-62 melanoma 91.7% | LOX IMVI melanoma 98% | SK-MEL-28 melanoma 96%

C=CCn1c(SCC(=O)Nc2cccc(C(=O)/C=C/c3ccccc3Cl)c2)nc2ccccc2c1=O
inactive: DU-145 prostate 93.7% | MALME-3M melanoma 96.9% | MDA-MB-231 breast 93.8% | RXF 393 renal 94.3% | SF-268 CNS 88.4% | SF-295 CNS 93.8% | SF-539 CNS 86.6% | UACC-257 melanoma 107% | M14 melanoma 87.5% | HCT-15 colon 75.4% | HT29 colon 75% | SNB-75 CNS 70.9% | SNB-19 CNS 78.5% | U251 CNS 81.8% | PC-3 prostate 82.8% | SK-MEL-5 melanoma 98.8% | UACC-62 melanoma 83.4% | LOX IMVI melanoma 79.5% | SK-MEL-28 melanoma 92.3%

C=CCn1c(SCC(=O)Nc2cccc(C(=O)/C=C/c3ccc(C)cc3)c2)nc2ccccc2c1=O
inactive: DU-145 prostate 95.9% | MALME-3M melanoma 106% | MDA-MB-231 breast 92.8% | RXF 393 renal 77.7% | SF-268 CNS 90.6% | SF-295 CNS 101% | SF-539 CNS 89.4% | UACC-257 melanoma 96.8% | M14 melanoma 96.7% | HCT-15 colon 62% | HT29 colon 72.7% | SNB-75 CNS 78.4% | SNB-19 CNS 81.7% | U251 CNS 72% | PC-3 prostate 72.5% | SK-MEL-5 melanoma 97.2% | UACC-62 melanoma 76.7% | LOX IMVI melanoma 73.8% | SK-MEL-28 melanoma 95.3%

CC1OC(O[C@@H]2[C@H](O)C(CO)OC(O[C@H]3COC(O[C@H]4CC[C@]5(C)[C@H]6CC[C@]78OC[C@@]9(CC[C@](C)(C=O)C[C@H]97)C(=O)C[C@@]8(C)[C@]6(C)CC[C@H]5C4(C)C)[C@@H](O)[C@@H]3O)[C@H]2OC2OC[C@@H](O)[C@@H](O)[C@@H]2O)[C@@H](O)[C@@H](O)[C@H]1O (stereo not given in full)
inactive: DU-145 prostate 108% | MALME-3M melanoma 98.2% | MDA-MB-231 breast 79.7% | RXF 393 renal 87.4% | SF-268 CNS 95.9% | SF-295 CNS 89.9% | SF-539 CNS 99.8% | UACC-257 melanoma 95.3% | M14 melanoma 96.9% | HCT-15 colon 95.8% | HT29 colon 97.1% | SNB-75 CNS 81.4% | SNB-19 CNS 90.2% | U251 CNS 95.8% | PC-3 prostate 81.4% | LOX IMVI melanoma 88.1%

O=C(Cn1cc(CN2C(=O)c3ccc([N+](=O)[O-])cc3C2=O)nn1)Nc1ccc(F)cc1Cl
inactive: DU-145 prostate 106% | K-562 leukemia 97.9% | MALME-3M melanoma 83.3% | MDA-MB-231 breast 92.4% | SF-268 CNS 99.8% | SF-295 CNS 104% | SF-539 CNS 93.9% | UACC-257 melanoma 97.8% | M14 melanoma 94.8% | HCT-15 colon 99.5% | HT29 colon 102% | SNB-75 CNS 92.6% | SNB-19 CNS 97.2% | U251 CNS 97.3% | PC-3 prostate 92.6% | SK-MEL-5 melanoma 101% | LOX IMVI melanoma 107% | SK-MEL-28 melanoma 99.9%

COc1cc2c3c(n(CCCNC4CCCCC4)c(=O)c2cc1OC)-c1cc2c(cc1C3=O)OCO2
inactive: RXF 393 renal 76.6% | SF-268 CNS 70.1% | SF-295 CNS 66.1% | UACC-257 melanoma 96.9% | M14 melanoma 33% | SNB-75 CNS 80.6% | SK-MEL-5 melanoma 97.2% | UACC-62 melanoma 81% | SK-MEL-28 melanoma 97%
active: DU-145 prostate -68.4% | MALME-3M melanoma -46.9% | MDA-MB-231 breast -78.1% | SF-539 CNS -85.5% | HCT-15 colon -68.7% | HT29 colon -69.2% | SNB-19 CNS 2.72% | U251 CNS -91.1% | PC-3 prostate -83.6% | LOX IMVI melanoma -76.7%

C=C(C)C(=O)O[C@H]1C[C@@]2(C)OC(=CC2=O)/C(C)=C\[C@H]2OC(=O)C(=C)[C@H]12
inactive: SF-295 CNS 42.1% | SNB-75 CNS 33.3% | SNB-19 CNS 49.1%
active: DU-145 prostate -3.72% | MALME-3M melanoma 6.62% | MDA-MB-231 breast -33.3% | RXF 393 renal -53.7% | SF-268 CNS 7.51% | SF-539 CNS -54.6% | UACC-257 melanoma -26.3% | M14 melanoma -37% | HCT-15 colon 1.22% | HT29 colon 1.99% | U251 CNS 6.75% | PC-3 prostate -2.26% | LOX IMVI melanoma -58.6%

COc1ccc(NC(=O)Cn2cc(CN3C(=O)c4ccc([N+](=O)[O-])cc4C3=O)nn2)cc1
inactive: DU-145 prostate 113% | K-562 leukemia 98.1% | MALME-3M melanoma 101% | MDA-MB-231 breast 91.4% | SF-268 CNS 109% | SF-295 CNS 113% | SF-539 CNS 100% | UACC-257 melanoma 97.7% | M14 melanoma 108% | HCT-15 colon 98.2% | HT29 colon 109% | SNB-75 CNS 73.9% | SNB-19 CNS 93.6% | U251 CNS 100% | SK-MEL-5 melanoma 102% | LOX IMVI melanoma 97.7% | SK-MEL-28 melanoma 110%

N#Cc1ccc(S(=O)(=O)Nc2ccc(-c3cnc(N)[nH]3)cc2)cc1
inactive: DU-145 prostate 107% | MALME-3M melanoma 98% | MDA-MB-231 breast 100% | RXF 393 renal 102% | SF-268 CNS 105% | SF-295 CNS 96.9% | SF-539 CNS 98.7% | UACC-257 melanoma 98.2% | M14 melanoma 99.9% | HCT-15 colon 96.7% | HT29 colon 98.5% | SNB-75 CNS 106% | SNB-19 CNS 94.1% | U251 CNS 98.3% | PC-3 prostate 99% | SK-MEL-5 melanoma 100% | UACC-62 melanoma 92.4% | LOX IMVI melanoma 97.9% | SK-MEL-28 melanoma 97.1%

CCN1CCN(Cc2ccc(C(=O)Nc3nc4ccc(Oc5ccnc(C(=O)NC)c5)cc4s3)cc2C(F)(F)F)CC1
active: MALME-3M melanoma -5.31% | SF-539 CNS -42.2% | UACC-257 melanoma -2.29% | M14 melanoma -4.9% | HCT-15 colon 6.98% | HT29 colon 3.42% | LOX IMVI melanoma -11.8% | SK-MEL-28 melanoma -66.5%
inactive: DU-145 prostate 79.3% | MDA-MB-231 breast 52% | RXF 393 renal 25% | SF-268 CNS 78.1% | SF-295 CNS 35.1% | SNB-75 CNS 75.9% | SNB-19 CNS 66.6% | U251 CNS 41.9% | PC-3 prostate 46.1% | SK-MEL-5 melanoma 17.7% | UACC-62 melanoma 24.6%

N#C/C(=C\c1ccc(-c2ccc(F)cc2)o1)C(=O)Nc1ncc(Cc2ccc(Cl)cc2Cl)s1
active: DU-145 prostate -46.5% | MALME-3M melanoma -52.7% | SF-268 CNS 1.24% | SF-295 CNS 3.15% | SF-539 CNS -2.12% | M14 melanoma 2.18% | HCT-15 colon -31.7% | HT29 colon 6.93% | SNB-19 CNS -12.9% | LOX IMVI melanoma -85.6%
inactive: K-562 leukemia 15.5% | MDA-MB-231 breast 20.1% | UACC-257 melanoma 84.1% | SNB-75 CNS 58.3% | U251 CNS 21.9% | SK-MEL-5 melanoma 27.4% | UACC-62 melanoma 15.9% | SK-MEL-28 melanoma 39.5%

Cn1cc(-c2nn3c(=O)cc(-c4ccccc4)nc3s2)c2cc(F)ccc21
inactive: DU-145 prostate 66.6% | MALME-3M melanoma 22.7% | MDA-MB-231 breast 58.3% | RXF 393 renal 45.9% | SF-268 CNS 78.4% | SF-295 CNS 34.7% | SF-539 CNS 49.9% | M14 melanoma 46.6% | HCT-15 colon 29.6% | HT29 colon 33.3% | SNB-75 CNS 30.9% | SNB-19 CNS 65.6% | U251 CNS 48.5% | PC-3 prostate 34.8% | SK-MEL-5 melanoma 43.8% | UACC-62 melanoma 33.9% | LOX IMVI melanoma 59.3% | SK-MEL-28 melanoma 45.2%

C=CCn1c(SCC(=O)Nc2cccc(C(=O)/C=C/c3cccc([N+](=O)[O-])c3)c2)nc2ccccc2c1=O
inactive: DU-145 prostate 94.1% | MALME-3M melanoma 90.1% | MDA-MB-231 breast 90.1% | RXF 393 renal 84.6% | SF-268 CNS 92.5% | SF-295 CNS 93.5% | SF-539 CNS 96.7% | UACC-257 melanoma 99.3% | M14 melanoma 84.2% | HCT-15 colon 79.3% | HT29 colon 94.9% | SNB-75 CNS 85.5% | SNB-19 CNS 90.2% | U251 CNS 87.9% | SK-MEL-5 melanoma 98.6% | UACC-62 melanoma 77.2% | LOX IMVI melanoma 72.8% | SK-MEL-28 melanoma 95.4%

COc1ccc2c(c1)c(-c1nn3c(=O)cc(-c4ccccc4)nc3s1)cn2C
inactive: DU-145 prostate 63.8% | MALME-3M melanoma 35.5% | MDA-MB-231 breast 55.3% | RXF 393 renal 35.4% | SF-268 CNS 64.9% | SF-295 CNS 28.8% | SF-539 CNS 16% | M14 melanoma 35.4% | HCT-15 colon 34.7% | HT29 colon 10.5% | SNB-75 CNS 14.9% | SNB-19 CNS 39.1% | U251 CNS 26.8% | PC-3 prostate 32.4% | SK-MEL-5 melanoma 38.7% | UACC-62 melanoma 24.2% | LOX IMVI melanoma 37.9% | SK-MEL-28 melanoma 51.5%

COc1cc2c3c(n(CCCNC4CCCC4)c(=O)c2cc1OC)-c1cc2c(cc1C3=O)OCO2
active: DU-145 prostate -78.5% | MALME-3M melanoma -75% | MDA-MB-231 breast -76.6% | SF-268 CNS -42.7% | SF-295 CNS -76.8% | SF-539 CNS -85.4% | M14 melanoma -88.9% | HCT-15 colon -68.6% | HT29 colon -55.1% | U251 CNS -87.9% | LOX IMVI melanoma -82.3%
inactive: RXF 393 renal 49.7% | SNB-75 CNS 84.9% | SNB-19 CNS 46.2% | SK-MEL-5 melanoma 95% | UACC-62 melanoma 74% | SK-MEL-28 melanoma 95.8%
